Consider one compound from PubChem BioAssay AID588507 (Broad Institute, 2011).

This experiment can be described thus: compound effect on GFP reporter cells – imaging, dry powder samples, counter-screen for PrP inhibitor project, dose response (AID 588507). The note with it: max activity: measured here: maximum activity across titration, at 0.0195 µM. (Counterscreens check selectivity or assay interference.)

Structures are written as SMILES. Activity calls are given as the source filed them. The rule behind the calls is not given here.

With `COc1cc(SC)ccc1C(=O)Nc1nc2ccccc2[nH]1`, the max activity is 451% and the compound was called inactive.
